Screening data: PubChem BioAssay, National Center for Advancing Translational Sciences (NCATS)
IL1B secr inh: blocks inflammasome-driven IL-1 beta release. hit rate 4.7% among 360,000. activity change, % at 57.5 µM. THP-1 LPS/ATP IL-1B secretion, AlphaLISA, 16 h; stronger effect = lower value. AID 743279; in the data active means activity change below about -50%; inconclusive means mostly about -30% to -49%; further: on the % scale 0 is the no-effect control and ±100 the full control effect
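THP-1 cells pretreated 1 hr with compounds (up to 57.5 uM final), then stimulated with LPS (250 ng/mL final) plus ATP (1.25 mM final); secreted IL-1B measured by AlphaLISA after 16 hr, decreased signal indicating inhibition.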
TGFb SMAD3 inh: inhibitors of TGF-b signaling. HepG2 CAGA-GFP TGF-b/SMAD3 reporter, GFP fluorescence, 18 h; TGF-beta stimulated, 500 pg/mL final. Potency, µM (top dose mostly 46.1 µM), inactives show at the highest dose activity, negative = inhibition, actives largely listed as inhibitors. hit rate 1.2% among 410,000; further: potency means the concentration at half of the fitted maximal effect; on the % scale 0 is the no-effect control and ±100 the full control effect; nearly all actives have a fitted effect of over 65% in size
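Per well, imaged GFP fluorescence of HEPG2 CAGA-GFP cells gives the signal; cells get compound, then TGF-beta (500 pg/mL final), 18 h at 37 degrees C; %Activity versus -TGF-beta and +DMSO controls.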
TDP1 inh: inhibitors of human tyrosyl-DNA phosphodiesterase TDP1. Q9NUW8. recombinant TDP1, AlphaScreen DNA substrate cleavage. Potency, µM (doses to about 130 µM), for inactives: at the highest dose activity change, negative = inhibition, usual class: inhibitors. hit rate 0.28% among 350,000; further: potency means the concentration at half of the fitted maximal effect; on the % scale 0 is the no-effect control and ±100 the full control effect; nearly all actives have a fitted effect of over 40% in size
Target sequence (Q9NUW8 whole entry, looked up): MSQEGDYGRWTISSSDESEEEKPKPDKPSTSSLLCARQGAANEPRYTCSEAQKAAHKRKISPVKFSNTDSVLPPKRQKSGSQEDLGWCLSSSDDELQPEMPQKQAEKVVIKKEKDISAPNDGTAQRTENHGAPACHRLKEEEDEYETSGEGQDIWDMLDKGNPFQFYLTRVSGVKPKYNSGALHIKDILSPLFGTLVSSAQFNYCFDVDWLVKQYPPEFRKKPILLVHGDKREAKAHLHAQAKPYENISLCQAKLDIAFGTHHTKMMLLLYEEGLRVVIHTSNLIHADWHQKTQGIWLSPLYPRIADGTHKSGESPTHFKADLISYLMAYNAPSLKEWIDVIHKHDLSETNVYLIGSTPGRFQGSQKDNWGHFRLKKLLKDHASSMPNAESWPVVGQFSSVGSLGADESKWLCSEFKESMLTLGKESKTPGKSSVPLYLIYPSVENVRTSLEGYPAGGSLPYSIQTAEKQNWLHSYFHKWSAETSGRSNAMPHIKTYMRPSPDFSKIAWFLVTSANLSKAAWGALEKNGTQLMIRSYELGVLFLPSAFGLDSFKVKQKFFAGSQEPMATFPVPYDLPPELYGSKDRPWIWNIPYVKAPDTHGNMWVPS
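Signal: AlphaScreen proximity between streptavidin donor and anti-FITC acceptor beads on intact substrate. Reaction: Tdp1 1 nM, substrate 15 nM final, 5 min RT after 15 min compound preincubation.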
TDP1 cell CPT: DT40-hTDP1 cell growth loss with CPT; chicken DT40 Tdp1-/-;hTDP1 cells + 20 nM CPT, ATP luminescence, 48 h; Potency, µM (top dose mostly 46.2 µM), for the others: at the highest dose activity change, negative = growth inhibition, actives largely listed as inhibitors; hit rate 12% among 420,000; AID 686979; further: potency means the concentration at half of the fitted maximal effect; on the % scale 0 is the no-effect control and ±100 the full control effect; nearly all actives have a fitted effect of over 55% in size
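Chicken DT40 Tdp1-/- cells stably complemented with human TDP1 were seeded at 400 cells/well in medium containing 20 nM camptothecin, exposed to pin-transferred compounds, and grown at 37 °C for at least 48 hr. Viability was read as ATP luminescence.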
HepG2 tox: HepG2 cytotoxicity, counter-screen for TGF-b inhibitors | Potency, µM (titrated, usually from 46.1 µM), inactives show at the highest dose activity change, negative = cytotoxicity, most hits filed as cytotoxic | hit rate 0.76% among 410,000 | HepG2 CAGA-GFP viability, ATP luminescence, 18 h; further: potency means the concentration at half of the fitted maximal effect
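CellTiter-Glo luminescence gave cytotoxicity after 18 hours at 37 degrees C. The cells were HepG2 CAGA-GFP in 1% FBS DMEM, stimulated with 500 pg/mL TGF-beta after compound addition. %Activity was normalised to no-cell wells (complete cell-killing) and DMSO (no toxicity), and curves were fitted and classified.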
TDP1 cell noCPT: qHTS for Inhibitors of human tyrosyl-DNA phosphodiesterase 1 (TDP1): qHTS in cells in absence of CPT; hit rate 15% among 420,000; DT40 Tdp1-/- hTDP1 cells, no CPT, ATP luminescence, 48 h; AID 686978, 2013; Potency, µM (series often up to 46.2 µM), for the others: top-dose activity change, negative = growth inhibition, actives largely listed as inhibitors; further: potency means the concentration at half of the fitted maximal effect; on the % scale 0 is the no-effect control and ±100 the full control effect; nearly all actives have a fitted effect of over 55% in size
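Readout: luminescence from CellTiter-Glo after 30 min in the dark at RT. Cells: DT40 Tdp1-/- with stable hTDP1, 400/well. Exposure: compounds alone, ≥48 hr, 37 °C.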
Starred values were filed as active, the others as inactive; ? = inconclusive; / = no result shown; [ ] = another dose, or the depositor's remark. Most compounds without a hit are left out; they make up all but 19% or so of the library. Unless noted, the call rests on the fitted dose curve; in most records, active means well fitted curve in the direction sought with a large enough effect; inconclusive means small, poorly fitted or top-dose-only effect, or another doubt; inactive means no such curve, though single readings can be large; an effect the other way counts as inactive or inconclusive.

SMILES | IL1B secr inh | TGFb SMAD3 inh | TDP1 inh | TDP1 cell CPT | HepG2 tox | TDP1 cell noCPT
Cc1ccccc1OC(=O)CSc1nnc(-c2ccc3c(c2)OCO3)o1 | / | ? | 9% | -2% | 7% | -20%
CC1NC(=O)c2cccnc2-n2c1nc1cc(F)c(F)cc1c2=O (configuration not stated) | 32 | 6% | / | 4% | -15% | 0%
COc1ccccc1-c1cnc2c(c1)C(=O)N([C@@H](C)CO)C[C@@H](C)[C@@H](CN(C)C(C)=O)O2 | 21 | 5% | / | -2% | -5% | 2%
CN(CCc1ccc(Cl)c(Cl)c1)C[C@@H](O)COc1ccc(NS(C)(=O)=O)cc1 | / | / | -2% | ? | / | 24µM*
CCCCNC(=O)c1nn(-c2ccc(C)cc2)c(=O)n(C)c1=O | / | 19% | 5% | -13% | 7% | -19%
COc1ccc(OC)c(CN2CCN(Cc3ccc(OC)c(OC)c3OC)CC2)c1 | 10 | -14% | / | -28% | -28% | ?
COc1ccc(-c2nnc(NC(=O)c3ccco3)s2)cc1 | -16 | -3% | 40µM* | -1% | -15% | 1%
COc1cccc(-n2nnnc2SCC(=O)Nc2ccc(C(C)=O)cc2)c1 | 24 | -6% | 5% | 26µM* | -13% | 23µM*
CC12CCC=CC1C(c1ccc(C(F)(F)F)cc1)N(Cc1ccccc1)C2=O (configuration not stated) | / | -8% | 1% | / | 1% | /
CN(CC1CCCO1)S(=O)(=O)c1ccc(C(=O)Nc2nc3cc4c(cc3s2)OCO4)cc1 (configuration not stated) | 27 | -16% | / | 7.3µM* | -32% | 10µM*
CCCC(=O)N1CCC1(C)C(=O)NS(=O)(=O)c1ccc(C)cc1 (configuration not stated) | -5 | 0% | / | -7% | -23% | 6%
O=C(CSc1nnc(Cn2nnc3ccccc32)o1)N(Cc1ccc(F)cc1)c1ccccc1 | -82* | 11µM* | 1% | 7.3µM* | -22% | 7.1µM*
O=C(Nc1ccccc1)C1CC2CCC1C2 (configuration not stated) | 9 | 19% | / | 12% | -1% | 15%
Nc1ccc2oc(=O)c3ccccc3c2c1 | -77* | -10% | -5% | -25% | 3% | -21%
CCn1c(C)c(C)c2cc(C(=O)NCc3cccc(C)c3)ccc21 | / | -22% | 11% | 23µM* | -17% | ?
CCc1nc(NCC2CCCO2)c(C#N)c2c1COC(C)(C)C2 (configuration not stated) | -17 | 12% | 0% | ? | -21% | -10%
Cn1c(N)c(C(=O)COC(=O)c2cc(C3CC3)nc3ccccc23)c(=O)n(Cc2ccccc2)c1=O | 2 | ? | 7% | -27% | -10% | -25%
O=S(=O)(c1ccc2c(Cl)cccc2c1)N1CCN(c2nc(-c3cccs3)nc3ccccc23)CC1 | / | / | 1% | -3% | / | -10%
COc1ccc(C2SCC(=O)N2c2nnc(C34CC5CC(CC(C5)C3)C4)s2)cc1 (configuration not stated) | 2 | -4% | -5% | ? | 17% | ?
O=C(NNc1ccccc1F)c1cccs1 | / | / | / | -20% | / | ?
CCCC(=O)N/C(N)=N/c1nc(C)c2ccccc2n1 | -85* | 2% | 5% | ? | 10% | 16µM*
CCc1ccccc1-n1ncc(C(=O)Nc2ccc(OC)cc2)c1C | -65* | -2% | / | -7% | -2% | ?
Cc1cc[n+](CC[n+]2ccc(C)cc2)cc1 | 39 | 2% | / | -2% | -1% | -9%
CC(C)C(=O)N(Cc1ccc(F)cc1)Cc1nc2ccccc2c(=O)[nH]1 | 8 | -2% | 1% | ? | 20µM* | ?
Cc1oc2ncn(CC(C)C)c(=O)c2c1C(=O)NCCCN(C)Cc1ccccc1 | / | -27% | 0% | -9% | -26% | -28%
